Reference: PubChem BioAssay (Tox21)
Inconclusive results are not listed. Calls of active or inactive are those of the source. Unless noted, calls come from the whole dose curve; as a rule, active = well fitted curve in the direction sought with a large enough effect in the repeat runs; inconclusive = weak or mixed curves; inactive = no such curve, though single readings can be large; an effect the other way counts as inactive or inconclusive.

Tests used:
[1] = qHTS assay for small molecule agonists of the p53 signaling pathway (AID 651631; calls by dose curve; note: nearly all actives have a fitted effect of over 15% in size; note: potency is the fitted concentration of half-maximal effect)
In short: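 Beta-lactamase reporter activity under p53 response elements was quantified in HCT-116 cells by FRET fluorescence, following 16 h incubation with test compounds at 37 °C and 2 h substrate development at room temperature.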

[2] = qHTS assay for small molecules that induce genotoxicity in human embryonic kidney cells expressing luciferase-tagged ATAD5 (AID 651632); note: nearly all actives have a fitted effect of over 15% in size; note: potency is the fitted concentration of half-maximal effect
In short: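 Quantitative HTS in HEK293T expressing luciferase-tagged ATAD5, whose levels rise upon DNA damage. Exposure ran 16 hr at 37C and 5% CO2, with luminescence read 30 min after Amplite addition at room temperature.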

[3] = qHTS assay for small molecule agonists of the p53 signaling pathway - cell viability (AID 651633; calls by dose curve; note: nearly all actives have a fitted effect of over 30% in size; note: potency is the fitted concentration of half-maximal effect;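 for activity change, negative = cytotoxicity: p53RE-bla HCT reporter cells with a stable beta-lactamase p53 reporter; series mostly up to about 83 µM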)
In short: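 p53RE-bla cells, seeded at 4,000 per well and rested 5 h at 37 C/5% CO2, received compounds in DMSO for 16 h at 37 C. CellTiter-Glo was then added, and luminescence was read after 30 min at room temperature to gauge cytotoxicity.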

[4] = qHTS assay for small molecules that induce genotoxicity in human embryonic kidney cells expressing luciferase-tagged ATAD5 - cell viability (AID 651634; calls by dose curve; note: nearly all actives have a fitted effect of over 25% in size)
In short: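 After 15.5 hr incubation with compound at 37C, 5% CO2, HEK293T ATAD5-luciferase cells received CellTiter-Fluor reagent; fluorescence intensity was quantified following 30 min at 37C.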

[5] = qHTS assay for small molecule disruptors of the mitochondrial membrane potential - cell viability (AID 720634; calls by dose curve;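 note: human HepG2 liver cancer cells; series mostly up to about 83 µM; nearly all actives have a fitted effect of over 20% in size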)
In short: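 ATP-based luminescent viability readout (CellTiter-Glo, 30 min, room temperature) in HepG2 cells multiplexed with the m-MPI membrane potential dye; compound exposure lasted 1 hr at 37 C.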

[6] = qHTS assay for small molecule disruptors of the mitochondrial membrane potential (AID 720635); note: potency is the fitted concentration of half-maximal effect
In short: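 HepG2 cells (2,000/well) attached overnight at 37C, then took compound for 1 hr at 37C, 5% CO2. Mito-MPS dye was added for 30 min; fluorescence was read at 490/535 nm (monomers) and 540/590 nm (aggregates).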

[7] = qHTS assay to test for compound auto fluorescence at 590 nm (red) in HepG2 cells (AID 720674)
In short: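 Compound auto-fluorescence is scored relative to Rose Bengal sodium, measured at 540/590 nm in live HepG2 cultures after 1 hr compound contact (37 C, 5% CO2).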

[8] = qHTS assay to test for compound auto fluorescence at 535 nm (green) in HepG2 cells (AID 720675)
[9] = qHTS assay to test for compound auto fluorescence at 460 nm (blue) in HEK293 cells (AID 720678)
In short: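 HEK293 cells (2,000/well, medium with 10% dialyzed FBS) attached 4-5 hr, then exposed to compound overnight at 37C, 5% CO2. Blue fluorescence read at 405/460 nm, with triamterene as reference fluorophore.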

[10] = qHTS assay to test for compound auto fluorescence at 590 nm (red) in HEK293 cells (AID 720679)
In short: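 HEK293 cells (2,000/well, 10% dialyzed FBS) attached 4-5 hr, then dosed with compound or DMSO and incubated overnight at 37C, 5% CO2. Red fluorescence read at 540/590 nm, Rose Bengal sodium as reference fluorophore.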
% is set by controls: 0 for no effect and ±100 for the full control effect.

COc1ccc(C(=O)c2ccc(C)cc2)c(O)c1
inactive: Potency [1] | Potency [2] | Potency [3] | Potency [4] | Potency [5] | outcome [7] | outcome [8] | Potency [9] | outcome [10]
active: Potency [6] 61.8 µM

CCCCCCCCCC(C)C=O (centres undefined)
inactive: Potency [1] | Potency [2] | Potency [3] | Potency [4] | Potency [5] | Potency [6] | outcome [7] | outcome [8] | Potency [9] | outcome [10]

CCC(CC)C(=O)O
inactive: Potency [1] | Potency [2] | Potency [3] | Potency [4] | Potency [5] | Potency [6] | outcome [7] | outcome [8] | Potency [9] | outcome [10]

O=C(OC1C[C@H]2CC[C@@H](C1)[N+]21CCCC1)C(O)(c1ccccc1)c1ccccc1 (some centres undefined)
inactive: Potency [1] | Potency [2] | Potency [3] | Potency [4] | Potency [5] | Potency [6] | outcome [7] | outcome [8] | Potency [9] | outcome [10]

CC(=O)S[C@H](C(=O)N[C@H]1Cc2ccccc2[C@H]2CCC[C@@H](C(=O)O)N2C1=O)C(C)C
inactive: Potency [1] | Potency [2] | Potency [3] | Potency [4] | Potency [5] | Potency [6] | outcome [7] | outcome [8] | Potency [9] | outcome [10]

C1CCN(CN2CCCCC2)CC1
inactive: Potency [1] | Potency [2] | Potency [3] | Potency [4] | Potency [5] | Potency [6] | outcome [7] | outcome [8] | Potency [9] | outcome [10]

Cc1ccc(S(=O)(=O)NC(=O)NC2CCCC2)cc1
inactive: Potency [1] | Potency [2] | Potency [3] | Potency [4] | Potency [5] | Potency [6] | outcome [7] | outcome [8] | Potency [9] | outcome [10]

CCc1c(C)[nH]c2c1C(=O)C(CN1CCOCC1)CC2 (centres undefined)
inactive: Potency [1] | Potency [2] | Potency [3] | Potency [4] | Potency [5] | Potency [6] | fluorescence, relative to Rose Bengal [7] 0.262% [at 18.6 µM] | fluorescence, % of fluorescein control [8] 0.0551% [at 18.6 µM] | fluorescence, % of triamterene [9] 0.0227% [at 18.6 µM] | fluorescence, % of fluorescent control [10] 0.192% [at 18.6 µM]

CCCCCC1CCC(=O)O1 (centres undefined)
inactive: Potency [1] | Potency [2] | Potency [3] | Potency [4] | Potency [5] | Potency [6] | outcome [7] | outcome [8] | Potency [9] | outcome [10]

O=C1C=CCCC1
inactive: Potency [1] | Potency [2] | Potency [3] | Potency [4] | Potency [5] | Potency [6] | outcome [7] | outcome [8] | Potency [9] | outcome [10]

O=[N+]([O-])c1ccccc1CCO
inactive: Potency [1] | Potency [2] | Potency [3] | Potency [4] | Potency [5] | Potency [6] | outcome [7] | outcome [8] | Potency [9] | outcome [10]

Clc1ccccc1-c1nc(-c2ccncc2)no1
inactive: Potency [1] | Potency [3] | Potency [4] | Potency [5] | Potency [6] | outcome [7] | outcome [8] | Potency [9] | outcome [10]
active: Potency [2] 6.68 µM

Cc1c(Cl)cccc1Nc1ccccc1C(=O)O
inactive: Potency [2] | Potency [4] | Potency [5] | outcome [7] | outcome [8] | Potency [9] | outcome [10]
active: Potency [1] 21.1 µM | Potency [3] 18.8 µM | Potency [6] 11.9 µM

O=C(O)c1c2ccccc2cc2ccccc12
inactive: Potency [1] | Potency [2] | Potency [3] | Potency [4] | Potency [5] | Potency [6] | outcome [7] | outcome [8] | Potency [9] | outcome [10]

CCCCCCCCCCCCCCCCCCCl
inactive: activation [1] -2.7% [at 8.3 µM] | activation [2] 2.16% [at 8.08 µM] | activity change, negative = cytotoxicity [3] -0.103% [at 8.08 µM] | activity, negative = cytotoxicity [4] -17.2% [at 8.08 µM] | activity change, negative = cytotoxicity [5] -4.97% [at 8.08 µM] | ratio activity, negative = MMP loss [6] -5.25% [at 8.08 µM] | fluorescence, relative to Rose Bengal [7] -0.0738% [at 3.72 µM] | fluorescence, % of fluorescein control [8] 0.0105% [at 3.72 µM] | fluorescence, % of triamterene [9] 0.0349% [at 3.72 µM] | fluorescence, % of fluorescent control [10] -0.145% [at 3.72 µM]

CC(C)NC(=O)c1ccccc1N
inactive: Potency [1] | Potency [2] | Potency [3] | Potency [4] | Potency [5] | Potency [6] | outcome [7] | outcome [8] | Potency [9] | outcome [10]

CC(C)Oc1ccccc1O
inactive: Potency [1] | Potency [2] | Potency [3] | Potency [4] | Potency [5] | Potency [6] | outcome [7] | outcome [8] | Potency [9] | outcome [10]

CC(=O)Nc1ccn(C2COC(COC(=O)c3ccccc3)O2)c(=O)n1 (centres undefined)
inactive: Potency [2] | Potency [3] | Potency [4] | Potency [5] | Potency [6] | outcome [7] | outcome [8] | outcome [10]
active: Potency [1] 3.76 µM

O=Cc1ccc([N+](=O)[O-])cc1
inactive: Potency [1] | Potency [2] | Potency [3] | Potency [4] | Potency [5] | Potency [6] | outcome [7] | outcome [8] | Potency [9] | outcome [10]

NC(=O)c1ccccc1C(N)=O
active: Potency [6] 61.4 µM
inactive: Potency [1] | Potency [2] | Potency [3] | Potency [4] | Potency [5] | outcome [7] | outcome [8] | Potency [9] | outcome [10]

O=C(O)c1cc(C(=O)O)cc([N+](=O)[O-])c1
inactive: Potency [1] | Potency [2] | Potency [3] | Potency [4] | Potency [5] | Potency [6] | outcome [7] | outcome [8] | Potency [9] | outcome [10]

CCCCCCCCCCCC(=O)OCC
inactive: Potency [1] | Potency [2] | Potency [3] | Potency [4] | Potency [5] | Potency [6] | outcome [7] | outcome [8] | Potency [9] | outcome [10]

CCCCCCCCS
inactive: Potency [1] | Potency [2] | Potency [3] | Potency [4] | Potency [5] | Potency [6] | outcome [7] | outcome [8] | Potency [9] | outcome [10]
